Potency, outcome and max activation data for 28 molecules are collected here from PubChem BioAssay (Tox21).

Unmarked numbers belong to inactive results. Inconclusive results are not listed. Active and inactive are the calls of the source. Calls follow the shape of the dose curve; as a rule, active = well fitted curve in the direction sought with a large enough effect in the repeat runs; inconclusive = weak or mixed curves; inactive = no such curve, though single readings can be large; an effect the other way counts as inactive or inconclusive.

Assay [1] in a line: Human pregnane X receptor (PXR) small molecule agonists, qHTS cell viability counter screen (AID 1346977). Also: nearly all actives have a fitted effect of over 50% in size. Also: potency is read from the fitted curve at half-maximal effect. The gist of the method:
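Readout is CellTiter-Fluor fluorescence from PXR-Luc HepG2 cells. Plated cells rested 5hr, then were treated with compounds for 24hr at 37C and 5% CO2, with reagent present during the last hour.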
A general note: qHTS replaces the single test concentration by a dilution series.

Assay [2] is described as follows: Caspase-3/7 induction in HepG2 cells by small molecules, qHTS assay (AID 1346978). Also: nearly all actives have a fitted effect of over 15% in size. Summed up: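 Wild-type HepG2 cells (2,000/well) were settled 5 h at 37 C, 5% CO2, then exposed to compounds in DMSO for 17 h. Caspase-3/7 activity was read by luminescence 30 min after adding Caspase-Glo 3/7 reagent at room temperature.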
Assay [3] is described as follows: Caspase-3/7 induction in CHO-K1 cells by small molecules, qHTS cell viability counter screen (AID 1346979). Also: nearly all actives have a fitted effect of over 35% in size. Also: potency is read from the fitted curve at half-maximal effect. Summed up:
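To flag cytotoxic compounds, treated CHO-K1 wild-type cells were given CellTiter-Fluor at 16hr and read fluorescently after 1hr at 37C; the caspase-3/7 luminescence was measured in these same wells.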

A short description of assay [4]: Caspase-3/7 induction in HepG2 cells by small molecules, qHTS cell viability counter screen (AID 1346981). Also: nearly all actives have a fitted effect of over 30% in size. Also: potency is read from the fitted curve at half-maximal effect. Summed up:
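Wild-type HepG2 cells (2,000/well) were allowed to settle for 5 hr at 37 C, 5% CO2, then dosed with compounds in DMSO by pin transfer. After 16 hr at 37 C, CellTiter-Fluor was added and fluorescence read 1 hr later.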

For assay [5], the target named is Nuclear receptor subfamily 1 group I member 2 (Homo sapiens) (UniProt O75469). Nature of the assay: Human pregnane X receptor (PXR) small molecule agonists, qHTS assay (AID 1346982). Also: nearly all actives have a fitted effect of over 35% in size. Also: potency is read from the fitted curve at half-maximal effect. Summed up: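 PXR-Luc HepG2 cells (CYP3A4 promoter-driven luciferase) were seeded in medium with 5% charcoal-stripped FBS, left 5 hr at 37 C, then exposed to compounds in DMSO for 24 hr. Luminescence was read after ONE-Glo addition.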
Sequence of Nuclear receptor subfamily 1 group I member 2 (Homo sapiens) (O75469 whole entry, looked up): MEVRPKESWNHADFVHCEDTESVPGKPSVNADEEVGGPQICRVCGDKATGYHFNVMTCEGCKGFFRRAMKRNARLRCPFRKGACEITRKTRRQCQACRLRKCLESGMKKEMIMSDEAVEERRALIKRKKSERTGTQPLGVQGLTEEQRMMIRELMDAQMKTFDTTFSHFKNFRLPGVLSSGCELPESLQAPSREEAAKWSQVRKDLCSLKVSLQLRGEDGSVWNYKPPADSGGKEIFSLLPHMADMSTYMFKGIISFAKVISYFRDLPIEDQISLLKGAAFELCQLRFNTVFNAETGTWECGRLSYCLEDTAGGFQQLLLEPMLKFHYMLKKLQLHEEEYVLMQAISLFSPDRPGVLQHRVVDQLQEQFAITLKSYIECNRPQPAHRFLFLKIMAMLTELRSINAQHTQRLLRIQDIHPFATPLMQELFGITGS

The target of assay [6] is Cytochrome P450 2D6 (Homo sapiens) (UniProt P10635). Kind of assay: Cytochrome P450 Family 2 Subfamily D Member 6 (CYP2D6) small molecule antagonists: luciferase reporter qHTS assay (AID 1671196). Also: nearly all actives have a fitted effect of over 50% in size. Also: potency is read from the fitted curve at half-maximal effect. Summed up:
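CYP2D6 enzyme–substrate mix was held with compound for 10 min at room temperature, then NADPH regeneration solution was added and the reaction ran 1 h at room temperature. Luciferin product was detected by luminescence after 20 min with detection reagent.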
In general terms: Reporter assays use an easily measured gene product as a stand-in for the process of interest.

Assay [7] is described as follows: Caspase-3/7 induction in CHO-K1 cells by small molecules, qHTS assay (AID 1346980). Also: nearly all actives have a fitted effect of over 15% in size. The gist of the method:
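Wild-type cells were seeded at 1,500 per well and settled 5 hr at 37 C, 5% CO2, then exposed to DMSO-dissolved compounds for 17 hr. Caspase-Glo 3/7 reagent was added, and luminescence was read after 30min at room temperature.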

The target of assay [8] is Nuclear receptor subfamily 1 group I member 2 (Rattus norvegicus) (UniProt Q9R1A7). Kind of assay: Rat pregnane X receptor (rPXR) activation by small molecules, qHTS assay (AID 1346983). Also: nearly all actives have a fitted effect of over 20% in size. Also: potency is read from the fitted curve at half-maximal effect. The settings on record: rPXR luciferase reporter cells, One-Glo luminescence, 24 h; max activation: hits give high values. Summed up: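 Cell-based rPXR luciferase reporter assay, 2,000 cells per well, rested 5hr at 37 C before compound addition in DMSO, then 24 hr at 37 C. One-Glo reagent was added and luminescence read after 30 min at room temperature.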
Sequence of Nuclear receptor subfamily 1 group I member 2 (Rattus norvegicus) (Q9R1A7 whole entry, looked up): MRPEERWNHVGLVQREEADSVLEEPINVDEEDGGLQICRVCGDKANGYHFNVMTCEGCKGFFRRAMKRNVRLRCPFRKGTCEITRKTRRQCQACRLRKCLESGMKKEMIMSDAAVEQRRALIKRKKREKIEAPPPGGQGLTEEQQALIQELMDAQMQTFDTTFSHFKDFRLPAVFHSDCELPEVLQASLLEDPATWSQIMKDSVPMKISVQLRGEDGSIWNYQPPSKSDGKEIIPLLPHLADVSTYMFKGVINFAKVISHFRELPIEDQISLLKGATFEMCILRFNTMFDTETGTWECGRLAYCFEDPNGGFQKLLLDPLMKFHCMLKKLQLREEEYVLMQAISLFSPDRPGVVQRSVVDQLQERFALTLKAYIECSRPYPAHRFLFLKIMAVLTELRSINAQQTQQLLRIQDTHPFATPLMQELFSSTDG

The target of assay [9] is Nuclear receptor subfamily 1 group I member 2 (Homo sapiens) (UniProt O75469). Kind of assay: CYP3A4 induction through human pregnane X receptor (PXR) by small molecules, qHTS assay (AID 1346984). Also: nearly all actives have a fitted effect of over 40% in size. Summed up:
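DPX-2 cells (HepG2 co-transfected with PXR and CYP3A4 promoter-luciferase) treated with compounds 24 h at 37C; luciferin-IPA CYP3A4 substrate 3uM final added for 3 h, then One-Glo; luminescence read. qHTS format.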

Assay [10] shares this target. Kind of assay: Human pregnane X receptor (PXR) activation by small molecules, qHTS assay (AID 1346985). Also: nearly all actives have a fitted effect of over 40% in size. The gist of the method:
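DPX-2 cells (HepG2 co-transfected with a PXR response element and a CYP3A4-promoter luciferase construct) were seeded at 2,000 per well, rested 5 hr at 37C, then exposed to DMSO-dissolved compounds for 24 hr. Activation was read as luciferase luminescence.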
% is scaled to controls: 0 for no effect and ±100 for the full control effect.

Sequence of Cytochrome P450 2D6 (Homo sapiens) (P10635 whole entry, looked up): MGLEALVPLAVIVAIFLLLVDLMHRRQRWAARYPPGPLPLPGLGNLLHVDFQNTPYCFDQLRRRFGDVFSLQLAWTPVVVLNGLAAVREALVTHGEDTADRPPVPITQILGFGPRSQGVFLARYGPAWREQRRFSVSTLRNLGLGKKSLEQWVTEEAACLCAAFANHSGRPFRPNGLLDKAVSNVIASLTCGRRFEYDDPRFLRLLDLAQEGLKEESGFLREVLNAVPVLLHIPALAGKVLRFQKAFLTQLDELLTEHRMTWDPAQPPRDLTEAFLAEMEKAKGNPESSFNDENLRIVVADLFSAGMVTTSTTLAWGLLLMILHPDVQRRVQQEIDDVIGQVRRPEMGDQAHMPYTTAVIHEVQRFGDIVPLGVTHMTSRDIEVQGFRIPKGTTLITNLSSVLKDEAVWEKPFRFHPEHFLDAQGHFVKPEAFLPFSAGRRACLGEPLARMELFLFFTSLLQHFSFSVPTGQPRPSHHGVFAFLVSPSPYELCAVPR

Turning to `Cc1ccc(C)o1`, the Potency result in assay [1], in assay [3], in assay [4], in [5] and in [6] was “inactive” throughout. For the same molecule, in assay [2], the molecule was called inactive.

Consider `O=C(NS(=O)(=O)/C=C/c1cccs1)c1ccc(F)cc1Br`, for which the Potency result in assay [1], in assay [3], in assay [7] and in [6] was “inactive” throughout. Moreover, in [2], the call was inactive. In addition, the Potency in [5] was 30.6 µM (active).

With `NC(N)=NN=C(/C=C/c1ccc([N+](=O)[O-])o1)/C=C/c1ccc([N+](=O)[O-])o1`, the Potency was 6.68 µM (active) in assay [1]; 5.31 µM (active) in assay [3]; 8.41 µM (active) in assay [4]; 2.66 µM (active) in assay [5]; 15.5 µM (active) in assay [6]. In [2], the result was inactive. Also, the max activation in assay [8] was -21.7%. Further, the Potency entry in [9] and in assay [10] was “inactive” throughout.

`CC(=O)OC/C=C/c1ccccc1`: the Potency result in assay [1], in assay [3], in assay [7], in assay [4] and in assay [6] was “inactive” in each case. The result in assay [2] was inactive.

In the case of `O=C(Cl)c1ccc([N+](=O)[O-])cc1`, the Potency result in [1], in assay [3] and in [7] was “inactive” each time. Moreover, in assay [2], the call was inactive. In assay [5], the Potency is 5.35 µM (active).

`CCCc1ccccc1`: the Potency result in assay [1], in [3], in assay [7], in [4] and in assay [6] was “inactive” throughout. Also, the call in [2] was inactive.

Take `CCOC(=O)CC(=O)c1cc(F)c(Cl)nc1Cl`: the Potency entry in assay [1], in assay [3], in assay [4], in assay [5] and in assay [6] was “inactive” throughout. For the same molecule, in [2], the call was inactive.

Take `CCOC(=O)C1=NN(c2ccccc2)C(=O)C1`: the Potency result in assay [1], in [3], in assay [7], in assay [4] and in [6] was “inactive” each time. For the same molecule, the result in [2] was inactive.

As for `CC(=O)[C@@]1(O)CC[C@H]2[C@@H]3C[C@H](C)C4=CC(=O)CC[C@]4(C)[C@H]3CC[C@@]21C`, the Potency result in assay [1], in [3], in [7] and in [4] was “inactive” in each case. Also, the molecule was classed as inactive in [2]. Further, the Potency in [6] was 34.7 µM (active).

For the molecule `CC[C@]12CCCN3CCc4c(n(c5ccccc45)C(=O)C1)[C@@H]32`, the Potency result in assay [1] and in assay [7] was “inactive” in each case. The molecule was classed as inactive in assay [2]. Moreover, the Potency was 26.6 µM (active) in assay [3], 8.91 µM (active) in [8] and 0.155 µM (active) in assay [6].

Take `CCCCCCCCCO`: the Potency entry in assay [1], in assay [3], in assay [4] and in assay [5] was “inactive” in each case. The outcome in [2] was inactive.

Regarding `CC(=O)O[C@@H]1C(=O)O[C@@H]2[C@H]1OC(=O)[C@@H]2OC(C)=O`, the Potency result in assay [1], in assay [3], in assay [4], in [5] and in assay [6] was “inactive” in each case. The outcome in [2] was inactive.

For the molecule `COCCCCCCCCOCCC[Si](C)(O[Si](C)(C)C)O[Si](C)(C)C`, the Potency in assay [1] is 30.6 µM (active); in assay [3], 13.7 µM (active); in assay [5] it was 12.2 µM (active). For the same molecule, the call in assay [2] was inactive. Also, the Potency entry in assay [7] and in assay [6] was “inactive” each time.

As to `CCN(CC)CCOc1ccc2c(c1)C(=O)c1cc(OCCN(CC)CC)ccc1-2`, the Potency in [1] was 13.3 µM (active); in assay [3], 26.6 µM (active). The call in assay [2] was inactive. In addition, the Potency result in assay [7], in [9] and in assay [10] was “inactive” throughout. In addition, in assay [8], the max activation was 2.03%.

Consider `CC1CCc2cc(F)cc3c(=O)c(C(=O)O)cn1c23` (centres undefined), for which the Potency entry in [1], in [3], in assay [7], in [4] and in assay [6] was “inactive” in each case. In [2], the molecule was called inactive.

Turning to `O=C1Nc2cc(Cl)ccc2Oc2ccccc21`, the Potency result in assay [1], in assay [3], in assay [7], in [5] and in assay [6] was “inactive” in each case. Besides, the call in [2] was inactive.

Regarding `CC(=O)c1c(C)c([N+](=O)[O-])c(C(C)(C)C)c([N+](=O)[O-])c1C`, the Potency entry in assay [1], in assay [3], in assay [4] and in assay [6] was “inactive” in each case. The molecule was called inactive in assay [2]. The Potency in assay [5] was 48.6 µM (active).

`CN(C)CCCOc1nn(Cc2ccccc2)c2ccccc12`: the Potency in [1] was 26.6 µM (active). Further, in [2], the molecule was classed as inactive. The Potency result in [3] and in [4] was “inactive” each time.

With `Cn1c(NCCN(CCO)CCCc2ccc([N+](=O)[O-])cc2)cc(=O)n(C)c1=O`, the Potency result in [1], in [3], in assay [4], in assay [5], in assay [9] and in assay [10] was “inactive” in each case. Also, the result in assay [2] was inactive. Moreover, the max activation in assay [8] is -2.3%.

As for `CCCCCCCCCC=O`, the Potency entry in assay [1], in assay [3], in assay [7], in assay [5] and in [6] was “inactive” in each case. Further, the result in assay [2] was inactive.

Take `O=C1[C@H](CC[C@H](O)c2ccc(F)cc2)[C@@H](c2ccc(O)cc2)N1c1ccc(F)cc1`: the Potency result in assay [1], in [7], in [9] and in assay [10] was “inactive” each time. Moreover, in assay [2], the outcome was inactive. For the same molecule, the Potency in [3] was 29.8 µM (active); in assay [6], 30.9 µM (active). For the same molecule, in [8], the max activation is -2.85%.

Turning to `CCCCCCc1ccc(N)cc1`, the Potency entry in [1], in assay [3] and in [7] was “inactive” throughout. Moreover, the outcome in assay [2] was inactive. Moreover, the Potency in assay [5] is 30.6 µM (active).

With `COCCOCCOCCOCCOC`, the Potency entry in assay [1], in [3], in assay [7], in [4] and in [6] was “inactive” each time. Also, the molecule was called inactive in assay [2].

For `C=CC(C)(CCC=C(C)C)OC(=O)c1ccccc1` (centres undefined), the Potency entry in assay [1], in [3], in assay [7] and in assay [6] was “inactive” throughout. In addition, in assay [2], the molecule was classed as inactive.

As for `N[C@H]1C(O)O[C@H](CO)[C@H](O)[C@@H]1O` (some centres undefined), the Potency entry in assay [1], in assay [3], in [7], in [4] and in assay [6] was “inactive” each time. Further, in [2], the molecule was called inactive.

Turning to `C=CC[N+]1([C@H]2C[C@H]3[C@@H]4CC[C@H]5C[C@H](OC(C)=O)[C@@H](N6CCCCC6)C[C@]5(C)[C@H]4CC[C@]3(C)[C@H]2OC(=O)CC)CCCCC1`, the Potency result in assay [1], in [3], in assay [4] and in assay [5] was “inactive” in each case. For the same molecule, the molecule was called inactive in [2]. In assay [6], the Potency was 11 µM (active).

As to `CC/C(=C\C(=N/O)C(N)=O)C(C)[N+](=O)[O-]` (centres undefined), the Potency result in [1], in assay [3], in assay [7], in assay [4] and in assay [6] was “inactive” in each case. In addition, the molecule was called inactive in [2].

Turning to `CCCC[C@H]1CN(CC2CCOCC2)C(=O)OC12CCN(C1(C)CCN(C(=O)c3c(C)ncnc3C)CC1)CC2`, the Potency result in assay [1], in [3], in assay [7] and in [6] was “inactive” throughout. Further, in [2], the molecule was called inactive.
